# From PubChem BioAssay
# An excerpt weighted towards active compounds, which were near 3.4% of everything screened.
# PP1 counter = PP1-alpha phosphatase inhibitors, primary screen, counter-screen for PP5 inhibitor project, biochemical, fluorescence, OMFP substrate, single point | Serine/threonine-protein phosphatase PP1-alpha catalytic subunit (Homo sapiens), P62136 | purified PP1alpha | inhibition, % at 6.7 µM | hit rate 0.9% among 320,000 | AID 2235, 2010;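 active = inhibition above the mean inhibition of all tested compounds plus 3 SD, computed separately for each screening campaign, cut at about 15% in these data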
# Target sequence (P62136 whole entry, looked up): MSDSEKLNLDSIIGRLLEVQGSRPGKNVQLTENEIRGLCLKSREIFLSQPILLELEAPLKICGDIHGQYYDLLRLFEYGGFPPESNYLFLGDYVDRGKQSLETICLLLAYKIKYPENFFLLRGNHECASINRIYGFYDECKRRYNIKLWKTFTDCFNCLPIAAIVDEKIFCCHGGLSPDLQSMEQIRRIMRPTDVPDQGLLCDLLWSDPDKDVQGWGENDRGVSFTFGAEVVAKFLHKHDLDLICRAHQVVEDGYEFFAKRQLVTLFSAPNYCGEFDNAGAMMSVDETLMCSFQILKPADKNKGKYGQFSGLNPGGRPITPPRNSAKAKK
# pPAFAH FP inh = pPAFAH enzyme inhibitors, primary screen, biochemical, fluorescence polarization, human. AID 463082, 2010. Platelet-activating factor acetylhydrolase (Homo sapiens), Q13093. recombinant pPAFAH, FP-rhodamine probe fluorescence polarization. inhibition, % at 3.39 µM. hit rate 1.5% among 330,000;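 active = inhibition above the mean inhibition across the screen plus 3 SD, cut at about 25% in these data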;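 also: inhibitors block binding of the rhodamine activity-based probe so polarization drops; 0% = enzyme with DMSO and 100% = wells lacking pPAFAH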
# PAFAH2 inh = PAFAH2 enzyme inhibitors, primary screen, biochemical, fluorescence polarization, human | Platelet-activating factor acetylhydrolase 2, cytoplasmic (Homo sapiens), Q99487 | recombinant PAFAH2, FP-rhodamine activity probe | inhibition, % at 3.39 µM | hit rate 0.99% among 340,000;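 active = inhibition above the mean over all tested compounds plus 3 SD, cut at about 30% in these data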;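 also: inhibitors block probe labeling of enzyme so polarization drops; 0% = enzyme with DMSO and 100% = wells lacking PAFAH2 protein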
# PAFAH1B2 inh = PAFAH1B2 enzyme inhibitors, primary screen, biochemical, fluorescence polarization, human | Platelet-activating factor acetylhydrolase IB subunit alpha2 (Homo sapiens), P68402 | hit rate 1.2% among 340,000 | recombinant PAFAH1B2, FP-rhodamine activity probe | inhibition, % at 3.39 µM;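 active = inhibition above the mean of all tested compounds plus 3 SD, cut at about 24% in these data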;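 also: 0% = enzyme with DMSO and 100% = wells lacking PAFAH1B2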
# PAFAH1B3 inh = PAFAH1B3 enzyme inhibitors, primary screen, biochemical, fluorescence polarization, human | recombinant PAFAH1B3, FP-rhodamine probe | inhibition, % at 3.39 µM | hit rate 0.28% among 340,000 | AID 492972, 2010;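 active = inhibition above the screen-wide average of all tested compounds plus 3 SD, cut at about 25% in these data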;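 also: 0% = enzyme with DMSO only and 100% = wells lacking PAFAH1B3 protein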
# Target sequence (Q15102 whole entry, looked up): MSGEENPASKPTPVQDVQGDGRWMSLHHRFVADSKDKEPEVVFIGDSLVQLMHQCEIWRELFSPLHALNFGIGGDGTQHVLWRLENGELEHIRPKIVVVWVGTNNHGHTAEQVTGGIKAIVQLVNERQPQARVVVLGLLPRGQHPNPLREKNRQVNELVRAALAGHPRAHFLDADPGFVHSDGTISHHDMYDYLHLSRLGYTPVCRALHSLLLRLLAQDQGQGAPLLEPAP
# PP5 inh = PP5 phosphatase inhibitors, primary screen, biochemical, fluorescence; Serine/threonine-protein phosphatase 5 (Homo sapiens), P53041; purified PP5c, OMFP substrate fluorescence; inhibition, % at 6.7 µM; hit rate 0.18% among 320,000; AID 1987, 2009;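 active = inhibition above the campaign's mean inhibition across all tested compounds plus 3 SD, cut at about 9.5% in these data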;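 also: 0% = DMSO only and 100% = 100 µM cantharidin control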
# PP1 inh confirm = PP1 phosphatase inhibitors, confirmation, biochemical, fluorescence, OMFP substrate, triplicate; purified PP1alpha; shares compounds with PP1 counter; hit rate 52% among 1,900; inhibition, % at 6.7 µM;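 active = mean PP1 inhibition above a set limit taken from the earlier primary screen, cut at about 15% in these data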
# PP5 counter = PP5 phosphatase inhibition by PP1 hits, confirmation, counter-screen for PP1 inhibitor project, biochemical, fluorescence, triplicate | purified PP5c, OMFP fluorescence | inhibition, % at 6.7 µM | hit rate 4% among 1,900 | shares compounds with PP1 counter | AID 2360, 2010;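 active = mean PP5 inhibition over triplicate wells above about 9.5% taken from the earlier PP1 screen, limit read from the data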
# * hit, by the source's call; . = not tested or not shown.
SMILES,PP1 counter,pPAFAH FP inh,PAFAH2 inh,PAFAH1B2 inh,PAFAH1B3 inh,PP5 inh,PP1 inh confirm,PP5 counter
COc1cc(C(=O)Nc2cc(-c3ccccc3)[nH]n2)cc(OC)c1OC,19.8*,-1.3,-8.9,3.0,9.6,2.3,17.4*,-3.3
O=C(NCCO)C(=O)c1c(-c2ccc(Cl)cc2)cc2ccccn12,-3.9,0.4,3.5,1.9,2.6,3.7,.,.
Cc1nn(-c2ccc(Cl)cc2)c(Cl)c1/C=N/NC(=O)c1ccc(NS(=O)(=O)c2cccs2)cc1,18.7*,21.7,-18.4,-6.8,-0.4,2.1,14.6,0.9
Cc1ccccc1NC(=O)C(=O)NNC(=O)COc1ccc2ccccc2c1,18.2*,20.3,16.5,15.5,5.1,0.2,14.5,-6.1
O=S(=O)(NCc1ccccc1)c1ccc(Cl)cc1,-2.0,4.8,1.7,21.3,6.2,-0.3,.,.
c1cc2c3c(cccc3c1)NC1(CCCCC1)N2,25.6*,6.3,-3.6,1.3,2.4,1.2,10.0,17.7*
COC1CCN(Cc2c(C(=O)N3CCc4ccccc4C3)nc3ccc(Cl)cn23)CC1,0.4,-7.0,2.5,-0.5,7.0,1.1,.,.
COC(=O)c1sc(N2C(=O)C(O)=C(C(=O)c3ccc(C)o3)C2c2ccc(OC)c(OC)c2)nc1C (stereo not drawn),.,.,-4.9,-2.5,-6.2,.,.,.
CC(C)Cn1c(N)c(C(=O)COC(=O)/C=C/c2ccccc2)c(=O)n(C)c1=O,37.4*,-0.2,5.5,0.0,-9.6,3.5,0.1,-1.4
Cc1ccc(C)c(S(=O)(=O)N2CCC(c3nc4c(nnn4Cc4ccc(F)cc4)c(=O)[nH]3)CC2)c1,18.2*,4.0,-2.7,6.3,-2.6,4.0,6.6,1.0
COc1cc(C(=O)NCC(c2cccs2)N2CCOCC2)c([N+](=O)[O-])cc1OC (stereo not drawn),-6.6,3.1,2.6,0.9,2.3,0.4,.,.
Cc1cc([N+](=O)[O-])nn1Cc1ccc(C(=O)N/N=C/c2ccc(F)cc2)cc1,1.5,1.7,2.6,1.1,7.6,1.0,.,.
Cc1cc(NC(=O)CCC(=O)N(CC2CCCO2)C(C(=O)NC2CCCC2)c2cccnc2)no1 (stereo not drawn),1.7,3.8,8.7,4.7,4.7,-0.8,.,.
COc1ccccc1NS(=O)(=O)c1cccc(-n2c(O)c(C=Nc3ccccc3C(=O)O)c3ccccc3c2=O)c1,22.6*,30.2*,83.0*,7.2,6.4,4.0,12.2,1.0
NC(=O)CC(NC(=O)c1ccc(Br)cc1)c1ccc(NCc2ccc(F)cc2)c([N+](=O)[O-])c1 (stereo not drawn),18.7*,2.4,-5.4,5.2,1.1,2.7,25.5*,-3.5
NC(=O)CC(NC(=O)Cc1ccc(Br)cc1)c1ccc(NCCc2ccc(F)cc2)c([N+](=O)[O-])c1 (stereo not drawn),18.3*,4.8,-2.4,13.2,5.8,1.0,25.2*,-1.8
Cc1nnc(-c2cccc(Br)c2)c2cn(-c3ccc(Br)cc3)nc12,12.7,3.4,-18.1,-0.6,2.3,3.5,.,.
O=C1Nc2cc(C(=O)N3CCN(c4ccccc4F)CC3)ccc2NC1CSCc1ccccc1F (stereo not drawn),18.5*,12.7,.,.,.,1.3,32.5*,1.0
O=S(=O)(Nc1ccc(-n2cccc2)cc1)c1ccc(Cl)c(Cl)c1,1.2,16.5,-5.9,6.8,0.2,1.9,.,.
COc1cccc(-n2nnc3c(=O)n(Cc4ccc(F)cc4)cnc32)c1,39.8*,7.4,-8.6,3.2,7.2,2.4,-2.4,-1.3
CCN1CCN(S(=O)(=O)c2ccc(Cl)c(C(=O)Nc3ccccc3N3CCCCC3)c2)CC1,22.8*,2.4,-3.6,11.3,10.4,0.5,-1.3,-0.7
Cc1c(/C=N/NC(=O)CNc2ccccc2)c2ccccn2c1C(=O)c1ccc(Cl)cc1,20.5*,19.4,5.9,2.8,6.6,4.9,5.8,-0.1
CN(C)CC[C@@H](c1ccc(Br)cc1)c1ccccn1,-2.3,2.6,-9.9,4.2,13.1,1.7,.,.
CCCS(=O)(=O)c1c(S(=O)(=O)CCC)c2c(C(N)=O)cccn2c1C(=O)c1ccc(F)cc1,-2.3,0.0,-0.2,3.2,7.7,-4.1,.,.
CCN1CCN(Cc2c(O)ccc3c2O/C(=C\c2ccccc2)C3=O)CC1,1.4,7.5,9.2,3.8,14.5,-1.2,.,.
SMILES,PP1 counter,pPAFAH FP inh,PAFAH2 inh,PAFAH1B2 inh,PAFAH1B3 inh,PP5 inh,PP1 inh confirm,PP5 counter
Cn1cnnc1SCc1ccc(C(=O)N=Nc2c(O)n(Cc3ccc(Cl)cc3)c3ccccc23)cc1,20.3*,21.6,-3.8,0.0,-5.6,2.3,15.9*,-2.1
CCOC(=O)C1Sc2ccccc2NC1=O (stereo not drawn),-2.6,3.2,10.6,3.3,-0.9,-0.1,.,.
O=C(Nc1nc(-c2ccccn2)cs1)c1cc2ccccc2o1,10.3,2.8,5.3,2.1,6.5,-1.7,.,.
C/C(=N\NC(=O)C(c1ccccc1)c1ccccc1)c1ccccn1,1.6,3.2,7.8,0.6,2.4,1.8,.,.
CC(Oc1cccc(Br)c1)C(=O)N1CCCN(C)CC1 (stereo not drawn),-5.6,3.8,0.8,2.0,-1.3,-0.6,.,.
COc1cc([N+](=O)[O-])cc(/C=N/NC(=O)C(C)Nc2ccccc2C)c1O (stereo not drawn),22.2*,11.4,4.3,7.7,6.0,2.8,14.7,-5.5
CC(=O)Nc1ccc(OC(=O)c2ccco2)cc1,19.5*,3.3,3.6,-1.4,-3.8,1.9,-4.9,-5.5
Cc1csc2nc(O)c(C(=O)NCCCc3ccccc3)c(=O)n12,20.1*,3.3,-2.7,2.5,-6.0,1.1,13.4,-5.1
Cc1nn(-c2ccccc2)c2sc(C(=O)NNC(=O)COc3ccccc3)cc12,23.2*,-8.9,6.8,-4.9,-2.1,0.6,22.3*,0.2
NS(=O)(=O)c1ccc(N/N=C/c2cn(-c3ccccc3)nc2-c2cccs2)c([N+](=O)[O-])c1,26.3*,4.5,-1.1,2.4,1.5,0.9,26.2*,0.4
O=C(Nc1nc(-c2ccccn2)cs1)c1cccc(S(=O)(=O)N2CCOCC2)c1,29.9*,-2.1,2.8,7.9,14.9,6.1,31.8*,9.4
O=C1NC(=S)S/C1=C\c1cc(Cl)ccc1Cl,.,.,-3.5,5.5,11.6,.,.,.
CN(C(=O)c1cccnc1)c1nnc(-c2cnccn2)s1,-5.4,4.8,3.1,2.1,-2.7,1.6,.,.
O=C(Nc1nnc(C2CC2)o1)c1ccc(S(=O)(=O)N2CCCc3ccccc32)cc1,33.4*,7.1,-2.8,12.3,1.9,2.0,31.5*,0.9
